Screens: PubChem BioAssay, several laboratories
In the library only some 2.6% were active in any assay of this set; here they are far more common.
LGR2 inh – inhibitors of bursicon-induced LGR2 CRE-luciferase signal, primary screen, cell-based, HEK293, CRE-luciferase reporter, bursicon stimulation; Drosophila bursicon receptor LGR2 (rickets); bursicon-stimulated, 4 h; inhibition, % at 9.99 µM; hit rate 0.35% among 380,000; AID 720647, 2013;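 active = drop in luminescence signal, shown as inhibition above about 50% in the replicate tests, limit read from the data, passing the limit was not always enough; inconclusive = probably only some replicates passing the limit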;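 note: agonist challenge used bursicon conditioned medium at about half maximal strength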
TROY NFkB inh – inhibitors of TROY-driven NF-kB signaling, primary screen, Q293 LMP1-TROYcd cells, NF-kB luciferase, uHTS. Q293 LMP1-TROYcd NF-kB luciferase reporter, 4 h. inhibition, % at 10 µM. hit rate 0.98% among 360,000;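 active = compounds whose plate-normalised and pattern-corrected inhibition of the luciferase reporter signal at the single screening dose is 50% or more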
LMP1 NFkB inh – EBV LMP1-driven NF-kappaB luciferase reporter inhibitors, primary screen, cell-based, luminescence, single point. LMP1-induced NF-kappaB luciferase reporter cells. inhibition, % at 12.5 µM. hit rate 0.69% among 350,000. AID 504558, 2011; in the data active = inhibition above about 41%; inconclusive = no clear call, values can overlap the other calls;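 note: 0% = neutral control wells and 100% = reference inhibitor control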
EWS-Fli inh – EWS/Fli-driven NR0B1 reporter inhibitors, primary screen, A673 cells, NR0B1 luciferase, luminescence, MLPCN library. viability-normalised. inhibition, % at 12.6 µM. hit rate 0.67% among 350,000. AID 651661, 2012;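 active = mean inhibition of at least 50% after viability correction, with every replicate also passing that limit; inconclusive = mean reaches 50% but only one of two replicates passes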;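 note: firefly luciferase signal divided by Alamar Blue viability fluorescence both relative to DMSO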
TWEAK-Fn14 inh – inhibitors of TWEAK-Fn14 signaling, primary screen, luciferase reporter cells, uHTS; AID 1159606, 2016; inhibition, % at 10 µM; TWEAK-stimulated Fn14 reporter cells, luciferase luminescence, 8 h; hit rate 2% among 360,000; in the data active = inhibition above about 50%
Numbers without * were called inactive; ? = inconclusive; nt = not tested or not shown.

SMILES | LGR2 inh | TROY NFkB inh | LMP1 NFkB inh | EWS-Fli inh | TWEAK-Fn14 inh
COc1ccc(NC(=O)Nc2ccc3c(c2)C(=O)N([C@@H](C)CO)C[C@@H](C)[C@H](CN(C)Cc2ccc(Cl)c(Cl)c2)OCCCC[C@@H](C)O3)cc1 | 3 | nt | nt | 2 | nt
CC(=O)Nc1cc(-c2cccc(C(=O)NCCN(C)C)c2)cn2c(-c3cccc(C(F)(F)F)c3)cnc12 | -4 | -18 | nt | 55* | -314
COc1ccc2c(c1)CCCN2C(N)=O | -1 | 4 | 10 | 5 | 58*
CC1=NOC(=O)/C1=C\c1ccc(-c2ccccc2Br)o1 | nt | 68* | 5 | ? | 96*
Cc1cc(C)c(OCCCn2ccnc2)c(C)c1 | 2 | 7 | 12 | 9 | 6
CCCC(C(=O)NCc1ccco1)N(CC1CCCO1)C(=O)CNS(=O)(=O)c1ccc(F)cc1 (configuration not stated) | -18 | -19 | -1 | -6 | -4
CC(=O)c1ccc(-n2c(CCC(=O)O)ccc2-c2ccc(C)cc2)cc1 | nt | -33 | -11 | nt | 19
C[C@@H]1CCCCO[C@@H](CN(C)Cc2ccc(C(F)(F)F)cc2)[C@@H](C)CN([C@@H](C)CO)C(=O)c2cc(NC(=O)Nc3ccc4c(c3)OCO4)ccc2O1 | 16 | nt | nt | -19 | nt
Cc1ccccc1-c1cnc2c(c1)C(=O)N([C@H](C)CO)C[C@@H](C)[C@@H](CN(C)Cc1cccnc1)O2 | -9 | nt | nt | -11 | nt
CCCC#Cc1ccc([C@H]2[C@@H](CO)N3CCCCN(S(=O)(=O)c4ccccc4F)C[C@H]23)cc1 | -7 | nt | nt | 10 | nt
CN1C(=O)c2cc(NC(=O)c3ccc(Cl)cc3)ccc2OC[C@@H]2O[C@@H](CC(=O)O)CC[C@@H]21 | 17 | nt | nt | 3 | nt
O=C1NC(c2ccc(O)cc2)Nc2ccccc21 (configuration not stated) | -16 | -18 | -7 | -33 | -24
COC(=O)[C@@H]1[C@@H](CO)[C@@H]2Cn3c(ccc(-c4cccc(F)c4)c3=O)[C@@H]2N1CC1CC1 | -19 | nt | nt | -2 | nt
Cc1ccc(S(=O)(=O)NC(CC(C)C)C(=O)NCC(c2ccco2)N2CCCCC2)cc1 (configuration not stated) | nt | 88* | 49* | nt | 104*
COCC#Cc1ccc2c(c1)O[C@@H](CN(C)C(=O)C1CCC1)[C@H](C)CN([C@@H](C)CO)S2(=O)=O | -13 | nt | nt | -1 | nt
O=S(=O)(Cc1nnnn1-c1ccc(Br)cc1)c1ccccc1 | 3 | -5 | -4 | -4 | 2
Cc1sc2nc(SCc3ccc(C(=O)O)cc3)n(Cc3ccco3)c(=O)c2c1C | 25 | 60* | -1 | 23 | 38
CCn1c2ccccc2c2cc(/C=N/NC(=O)c3ccccc3)ccc21 | nt | 0 | 79* | nt | 9
CCN(CC)S(=O)(=O)c1ccc(N/N=C/c2ccc(O)cc2O)nc1 | 43 | 25 | 57* | nt | -1
O=C1C=CC(=O)c2c(O)c(N3CCN(CCO)CC3)c(Cl)c(O)c21 | -23 | 1 | 72* | 38 | 24
COCc1cn(CC[C@@H]2CC[C@@H](NC(=O)Nc3c(C)noc3C)[C@@H](CO)O2)nn1 | 10 | nt | nt | -7 | nt
CO[C@H]1CN(C)C(=O)c2cc(NC(=O)C3CCC3)ccc2OC[C@@H](C)NC[C@@H]1C | 2 | nt | nt | -13 | nt
Fc1ccc(Cn2c(-c3cscn3)nc3ccccc32)c(Cl)c1 | nt | 5 | -9 | nt | -24
CC(=O)c1ccccc1OCC(=O)Nc1cccc(S(=O)(=O)N2CCCC2)c1 | 1 | -4 | 46* | -16 | 1
Cc1noc(C)c1NC(=O)Nc1cccc2c1O[C@@H](CN(C)C(=O)Nc1cccc3ccccc13)[C@@H](C)CN([C@H](C)CO)C2=O | 7 | nt | nt | 8 | nt
SMILES | LGR2 inh | TROY NFkB inh | LMP1 NFkB inh | EWS-Fli inh | TWEAK-Fn14 inh
Cc1cc(NC(=O)C2CCCN2C(=O)Nc2cccc(Cl)c2)ccc1-n1cnnn1 (configuration not stated) | 23 | 9 | 13 | -1 | 55*
COc1cccc(Nc2nc(NCC3CCCO3)c3ccccc3n2)c1 (configuration not stated) | nt | 43 | -15 | nt | 88*
CCOC(=O)c1sc(NC(=O)c2cccnc2)c(C#N)c1C | -19 | -20 | -6 | nt | 4
C[C@H]1CCCCO[C@H](CN(C)Cc2ccncc2)[C@@H](C)CN([C@@H](C)CO)C(=O)c2cc(NC(=O)C3CCCCC3)ccc2O1 | -1 | nt | nt | -4 | nt
CCOc1ccc(Cl)cc1C1=CC(=O)C[C@H](c2ccc(OC)cc2)C1 | 13 | 16 | 18 | 60* | -9
COc1cc(/C=N/NC(=O)Cc2ccccc2)ccc1Oc1ccc([N+](=O)[O-])cc1[N+](=O)[O-] | 1 | 21 | -7 | -3 | 52*
CC(=O)Nc1ccc(C=NNC(=O)CCCC(=O)NN=Cc2ccc(NC(C)=O)cc2)cc1 | 3 | 2 | 81* | -3 | 19
Cc1cccc(C)c1NC(=O)CN(C)C(=O)c1ccc(-c2cccc(C(F)(F)F)c2)o1 | -3 | 1 | 55* | 37 | -16
CCOC(=O)c1c(NC(=S)N2CCOCC2)sc2c1CCN(C(=O)OCC)C2 | 63* | 13 | nt | 14 | 9
CCCNC(=O)N1[C@H](CO)[C@@H]2c3ccccc3N(C(=O)c3cccnc3)C[C@@H]21 | -56 | nt | nt | -1 | nt
C[C@H]1CN([C@@H](C)CO)C(=O)Cc2cc(NC(=O)Nc3ccc(C(F)(F)F)cc3)ccc2O[C@H]1CN(C)S(=O)(=O)c1ccc(Cl)cc1 | -11 | nt | nt | 57* | nt
C[C@@H](O)C#Cc1ccc([C@H]2[C@@H](CO)N3CCCCN(CC4CCOCC4)C[C@H]23)cc1 | 12 | nt | nt | 0 | nt
CO[C@H]1CN(C)C(=O)c2cc(NC(=O)C3CC3)ccc2OC[C@@H](C)NC[C@@H]1C | 24 | nt | nt | 4 | nt
Cc1ccc(/C=C/C(=O)Nc2ccccc2C(N)=O)cc1 | -11 | -37 | 7 | nt | -34
C[C@@H]1CN([C@@H](C)CO)C(=O)c2cc(NC(=O)C3CCCCC3)ccc2O[C@@H](C)CCCCO[C@H]1CN(C)C(=O)c1ccccc1 | 3 | nt | nt | 15 | nt
CCCOC(=O)CN1C(=O)c2ccccc2C1=O | nt | nt | 5 | nt | 82*
Cc1noc(C)c1S(=O)(=O)N(C)C[C@@H]1OCCCC[C@@H](C)Oc2ccc(NC(=O)NC(C)C)cc2C(=O)N([C@H](C)CO)C[C@H]1C | -6 | nt | nt | -5 | nt
O=C1Nc2ccccc2N(O)N1c1cc(-c2ccccc2Cl)no1 | nt | 1 | 17 | nt | 55*
C=CCN=C1NC(c2ccccc2C(F)(F)F)C(C(=O)OC)=C(C)N1Cc1cccc(C(F)(F)F)c1 (configuration not stated) | -3 | nt | nt | 30 | nt
C=C1C(=O)OC2CC1C(O)CC(C)=CCCC(C)=CC(O)CC2C (configuration not stated) | nt | 37 | -3 | 4 | 92*
CN1C(=O)c2cc(NC(=O)c3cscn3)ccc2OC[C@H]2O[C@@H](CC(=O)N3CCCCC3)CC[C@H]21 | 4 | nt | nt | -9 | nt
Cc1cc(=O)[nH]c2ccccc12 | nt | 3 | -4 | nt | 9
CC(=O)/C(C#N)=C1\NC(=O)C(Cc2ccccc2)S1 (configuration not stated) | 9 | 3 | 8 | nt | 64*
CC(C)(C)c1ccc(C(=O)NCCOc2ccccc2)cc1 | 62* | 79* | 17 | 64* | 89*
